Test results published in the supplement of paper PMC6555819.

How the values were obtained:
Assay in all cases: PBM binding z-score (relative to random genomic background probes); higher = stronger binding; sequences stand for … in GC…GCGATTGACAGCGTAGAATGAAGG
[1] = system: FXR:RXRa (NR concentration 270 nM, RXRa partner concentration 90 nM)
Procedure, shortened: (§1)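 The probes on custom Agilent 4×180K protein-binding microarrays were double-stranded, with 34-nt variable regions bearing direct-repeat seeds, single-nucleotide variants, half-site ablations and random human genomic background sequences. Incubation lasted 1 h with ligand-free nuclear receptor dimers in PBS pH 7.4, 2% milk, 0.02% Triton X-100, 1 mM DTT, 0.2 mg/mL BSA and 0.4 mg/ml salmon testes DNA. Antibodies against each partner (one per run) detected bound dimers, and fluorescence scans were regression-normalized. Binding z-scores take the random background probes as reference.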

[2] = system: LXRa:RXRa (NR concentration 270 nM, RXRa partner concentration 90 nM)
Procedure, shortened: as §1

[3] = system: LXRa homodimer (NR concentration 270 nM)
Procedure, shortened: as §1

[4] = system: LXRb:RXRa (NR concentration 270 nM, RXRa partner concentration 90 nM)
Procedure, shortened: as §1

[5] = system: LXRb homodimer (NR concentration 270 nM)
Procedure, shortened: as §1

[6] = system: PPARa:RXRa (NR concentration 270 nM, RXRa partner concentration 90 nM)
Procedure, shortened: as §1

[7] = system: PPARg:RXRa (NR concentration 180 nM, RXRa partner concentration 90 nM)
Procedure, shortened: as §1

[8] = system: PPARg:RXRa 270nM:90nM, anti-RXR (NR concentration 270 nM, RXRa partner concentration 90 nM)
Procedure, shortened: as §1

[9] = system: PPARg:RXRa 30nM:10nM, anti-RXR (NR concentration 30 nM, RXRa partner concentration 10 nM)
Procedure, shortened: as §1

[10] = system: PPARg:RXRa 90nM:30nM, anti-RXR (NR concentration 90 nM, RXRa partner concentration 30 nM)
Procedure, shortened: as §1

[11] = system: PPARg:RXRa DBDmut IVT, anti-RXR (DBD mutation: RXRa K156A/R161A, NR concentration 270 nM, RXRa partner concentration 90 nM)
Procedure, shortened: as §1

[12] = system: PPARg:RXRa IVT, anti-PPARg (NR concentration 270 nM, RXRa partner concentration 90 nM)
Procedure, shortened: as §1

[13] = system: PPARg DBDmut:RXRa IVT, anti-PPARg (DBD mutation: PPARg1 K132A/R137A, NR concentration 270 nM, RXRa partner concentration 90 nM)
Procedure, shortened: as §1

[14] = system: PPARg DBDmut IVT, anti-PPARg (DBD mutation: PPARg1 K132A/R137A, NR concentration 270 nM)
Procedure, shortened: as §1

[15] = system: PPARg homodimer (NR concentration 180 nM)
Procedure, shortened: as §1

[16] = system: PXR:RXRa (NR concentration 270 nM, RXRa partner concentration 90 nM)
Procedure, shortened: as §1

[17] = system: PXR homodimer (NR concentration 270 nM)
Procedure, shortened: as §1

[18] = system: RARa:RXR (NR concentration 270 nM, RXRa partner concentration 90 nM)
Procedure, shortened: as §1

[19] = system: RARa homodimer (NR concentration 270 nM)
Procedure, shortened: as §1

[20] = system: RARb:RXRa (NR concentration 270 nM, RXRa partner concentration 90 nM)
Procedure, shortened: as §1

Sequence	PBM binding z-score [1]	PBM binding z-score [2]	PBM binding z-score [3]	PBM binding z-score [4]	PBM binding z-score [5]	PBM binding z-score [6]	PBM binding z-score [7]	PBM binding z-score [8]	PBM binding z-score [9]	PBM binding z-score [10]	PBM binding z-score [11]	PBM binding z-score [12]	PBM binding z-score [13]	PBM binding z-score [14]	PBM binding z-score [15]	PBM binding z-score [16]	PBM binding z-score [17]	PBM binding z-score [18]	PBM binding z-score [19]	PBM binding z-score [20]
CCTGCTAGGTCAATGGGCAGCTAAAGCAGCTCGC	1.94	1.62	-0.481	0.861	-0.588	2.59	2.02	3.18	0.64	2.19	3.7	3.4	-0.844	-1.02	0.228	0.352	-0.589	1.07	-0.679	3.6
TCTAGTTAGTCACGGAGGTCACACACGACGGGTA	3.07	3.04	2.41	3.3	0.442	3.76	2.22	3.13	3.48	3.22	1.76	2.1	1.18	0.869	2.2	4.09	1.01	4.71	1.62	3.26
CCTGCTAGGTCGATGGTCAGCTAAAGCAGCTCGC	-0.156	-0.179	-0.637	-0.279	-0.599	0.0378	0.232	1.43	-0.649	0.713	0.713	0.603	-1.63	-0.626	-0.348	-0.314	-0.494	-0.143	-0.87	1.03
TCGAGTAGTTTAGGGGCATTCAGAATGGCGTCGA	-0.0607	0.048	-0.581	0.829	-0.452	0.549	-0.393	0.237	0.631	0.559	0.75	-0.281	-0.799	-1.01	-0.288	0.444	-0.187	0.532	-0.906	0.653
CTTCCAAGGTCAGAGAGGTCAGTGAATGCCGAGT	5.96	5.16	3.44	4.49	0.991	4.78	3.44	4.24	1.24	2.89	2.81	3.44	-0.247	0.0425	3.75	5.75	11.5	4.71	1.5	5.27
CCTCGGAGGACTGAAGGTCAGAGCTGTCCGCTTT	0.88	1.89	0.285	0.745	-0.722	1.46	-0.679	0.572	-0.9	-0.111	-0.418	-0.254	-2.59	-3.05	0.742	1.32	-0.196	1.28	-0.166	2.38
TCTCGGAGGACACGAAAGGTCAGATCTCGACATC	3.11	3.81	3.83	3.85	0.385	3.44	1.37	2.81	3.01	2.77	2.03	1.5	-0.0755	-0.793	2.23	3.88	0.563	3.78	0.369	4.15
ATCTCAAGGTAACCAAGTTCAGTGAATGCCGAAC	0.76	1.12	0.681	0.656	0.916	0.956	0.372	0.412	0.204	0.378	0.508	1.32	0.386	0.953	0.654	2.82	3	1.14	0.198	1.62
CCTCCTGGGCCATTCAGAGGTCATTGATCATATG	2.62	4.24	6.14	3.46	-0.028	3.23	0.59	1.78	0.334	0.958	0.035	1.4	-0.946	-1.05	2.13	4.87	2.7	4.93	0.138	3.04
ATCTCTAGGTAAAGATAGTTCAATGAATGCAAAT	0.446	4.83	1.09	1.44	0.777	1.15	1.03	0.735	0.381	0.638	2.11	1.74	1.55	1.22	0.945	1.65	1.02	0.946	1.4	1.07
ACAGACAGGTAAGTGAAGGTAACTCAGCTGGACG	0.106	0.0707	-0.103	-0.313	-0.579	-0.355	0.687	-0.165	-0.141	-0.389	-0.107	0.305	0.744	-0.0686	-0.111	-0.306	0.283	-0.575	0.213	0.109
CATACTGGGTCAGCTAGGCCAGAGTAGGGACGGC	0.696	0.526	-0.513	0.249	-0.198	2.16	3.45	2.95	0.499	2.06	4.6	5.45	0.321	0.266	0.468	0.34	-0.327	0.776	-0.0823	3.04
CCTATTGGGCCACGAAAGGTCATTGATTCAGTGA	3.94	5.43	5.04	4.14	0.248	4.6	2.92	4.31	1.71	3.67	4.26	4.09	0.172	-0.271	5.52	5.82	1.47	5.93	2.11	4.13
